Experiments:
Details in all cases: concentration: 1 μM,replicates: in singlicate; n = 1
[1] = test system: T1, IKK-alpha
T1 construct: gene CHUK

[2] = test system: T2, IKK-beta
T2 construct: gene IKBKB

[3] = test system: T3, IKK-epsilon
T3 construct: gene IKBKE

[4] = test system: INSRR
[5] = test system: INSR
[6] = test system: IRAK1
[7] = test system: IRAK3
[8] = test system: IRAK4
[9] = test system: ITK
[10] = test system: JAK1(JH1domain-catalytic)
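Further: KINOMEscan kinase panel screen.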

Compound: Cc1ccc(CC(=O)N2CCc3cc(-c4cn(C)c5ncnc(N)c45)ccc32)cc1 [GSK2634758]
- %Inh [1]: 1%
- %Inh [2]: 0%
- %Inh [3]: 36%
- %Inh [4]: 12%
- %Inh [5]: 4%
- %Inh [6]: 13%
- %Inh [7]: 0%
- %Inh [8]: 0%
- %Inh [9]: 13%
- %Inh [10]: 6%

Compound: O=C(Nc1cccc(C(F)(F)F)c1)c1cccc(Oc2ccc3nccn3n2)c1
- %Inh [1]: 0%
- %Inh [2]: 0%
- %Inh [3]: 0%
- %Inh [4]: 22%
- %Inh [5]: 2%
- %Inh [6]: 25%
- %Inh [7]: 0%
- %Inh [8]: 13%
- %Inh [9]: 21%
- %Inh [10]: 2%

Compound: COc1cc2ncn(-c3cc(OCC4CCCCC4)c(C(N)=O)s3)c2cc1OC [GSK204559]
- %Inh [1]: 0%
- %Inh [2]: 2%
- %Inh [3]: 0%
- %Inh [4]: 0%
- %Inh [5]: 14%
- %Inh [6]: 0%
- %Inh [7]: 12%
- %Inh [8]: 9%
- %Inh [9]: 13%
- %Inh [10]: 0%

Compound: CSc1nccc(-c2c(-c3ccc(F)cc3)ncn2CCCN2CCOCC2)n1.Cl [SB-217146]
- %Inh [1]: 0%
- %Inh [2]: 0%
- %Inh [3]: 0%
- %Inh [4]: 0%
- %Inh [5]: 2%
- %Inh [6]: 25%
- %Inh [7]: 0%
- %Inh [8]: 0%
- %Inh [9]: 6%
- %Inh [10]: 0%

Compound: COc1cccc(C2=C(Nc3cccc(Cl)c3)C(=O)NC2=O)c1 [SB-341556]
- %Inh [1]: 39%
- %Inh [2]: 47%
- %Inh [3]: 0%
- %Inh [4]: 0%
- %Inh [5]: 13%
- %Inh [6]: 46%
- %Inh [7]: 0%
- %Inh [8]: 52%
- %Inh [9]: 13%
- %Inh [10]: 7%

Compound: Cl.Cl.NC[C@H](CC1CCCCC1)NC(=O)c1ccc(-c2ccnc3[nH]ccc23)s1 [GSK1581428]
- %Inh [1]: 31%
- %Inh [2]: 72%
- %Inh [3]: 31%
- %Inh [4]: 100%
- %Inh [5]: 5%
- %Inh [6]: 57%
- %Inh [7]: 13%
- %Inh [8]: 6%
- %Inh [9]: 5%
- %Inh [10]: 56%

Compound: Cn1ccc2ncnc(Oc3ccc(NC(=O)Nc4cncc(C(F)(F)F)c4)c(Cl)c3)c21
- %Inh [1]: 0%
- %Inh [2]: 0%
- %Inh [3]: 0%
- %Inh [4]: 0%
- %Inh [5]: 0%
- %Inh [6]: 0%
- %Inh [7]: 0%
- %Inh [8]: 0%
- %Inh [9]: 0%
- %Inh [10]: 0%

Compound: C[C@@H](Oc1cc(-n2cnc3cc(-c4cnn(C)c4)ccc32)sc1C(N)=O)c1ccccc1Cl [GSK580432]
- %Inh [1]: 0%
- %Inh [2]: 8%
- %Inh [3]: 4%
- %Inh [4]: 1%
- %Inh [5]: 0%
- %Inh [6]: 45%
- %Inh [7]: 34%
- %Inh [8]: 25%
- %Inh [9]: 23%
- %Inh [10]: 0%

Compound: CS(=O)(=O)c1cccc(CNc2nc(Nc3ccc4c(c3)[C@@H]3C[C@@H]4CNC3=O)ncc2C(F)(F)F)c1
- %Inh [1]: 5%
- %Inh [2]: 0%
- %Inh [3]: 87%
- %Inh [4]: 74%
- %Inh [5]: 94.5%
- %Inh [6]: 39%
- %Inh [7]: 0%
- %Inh [8]: 0%
- %Inh [9]: 49%
- %Inh [10]: 93%

Compound: COc1cccc(CNC(=O)NC2CCN(c3ccnc(Nc4cc(OC)c(OC)c(OC)c4)n3)C2)c1 (stereo not drawn) [GSK1379765]
- %Inh [1]: 21%
- %Inh [2]: 24%
- %Inh [3]: 36%
- %Inh [4]: 96.4%
- %Inh [5]: 0%
- %Inh [6]: 73%
- %Inh [7]: 86%
- %Inh [8]: 27%
- %Inh [9]: 20%
- %Inh [10]: 13%

Compound: O=C(NCC1CC1)c1ccc(-c2cc(C(=O)NC3CC3)ccc2F)cc1 [GW810445]
- %Inh [1]: 0%
- %Inh [2]: 0%
- %Inh [3]: 0%
- %Inh [4]: 0%
- %Inh [5]: 0%
- %Inh [6]: 0%
- %Inh [7]: 1%
- %Inh [8]: 0%
- %Inh [9]: 0%
- %Inh [10]: 0%

Compound: CN1CCN(CCNc2nc3cc(Oc4ccc(NC(=O)Nc5cc(C(F)(F)F)ccc5F)cc4)ccc3[nH]2)CC1.Cl.Cl [GW768504]
- %Inh [1]: 0%
- %Inh [2]: 0%
- %Inh [3]: 14%
- %Inh [4]: 0%
- %Inh [5]: 5%
- %Inh [6]: 0%
- %Inh [7]: 5%
- %Inh [8]: 0%
- %Inh [9]: 0%
- %Inh [10]: 28%

Compound: Cl.c1ccc(Oc2ccc(Nc3ccnc4cc(-c5ccc(CN6CCNCC6)o5)ccc34)cc2)nc1 [GW567142]
- %Inh [1]: 0%
- %Inh [2]: 0%
- %Inh [3]: 42%
- %Inh [4]: 0%
- %Inh [5]: 20%
- %Inh [6]: 0%
- %Inh [7]: 0%
- %Inh [8]: 5%
- %Inh [9]: 2%
- %Inh [10]: 21%

Compound: CCNCC(Cc1ccccc1)NC(=O)c1cc(Br)c(-c2ccnc3[nH]ccc23)s1.Cl.Cl (stereo not drawn) [GSK1383280]
- %Inh [1]: 3%
- %Inh [2]: 33%
- %Inh [3]: 19%
- %Inh [4]: 0%
- %Inh [5]: 0%
- %Inh [6]: 42%
- %Inh [7]: 36%
- %Inh [8]: 17%
- %Inh [9]: 14%
- %Inh [10]: 36%

Compound: O=c1[nH]cc(-c2ccc(O)cc2)c2sc(-c3ccncc3)cc12 [GSK1033723]
- %Inh [1]: 0%
- %Inh [2]: 0%
- %Inh [3]: 9%
- %Inh [4]: 0%
- %Inh [5]: 100%
- %Inh [6]: 59%
- %Inh [7]: 1%
- %Inh [8]: 5%
- %Inh [9]: 0%
- %Inh [10]: 35%

Compound: COc1cc2c(Nc3ccc(NC(=O)c4ccccc4)cc3)ncnc2cc1OCCCN1CCOCC1 [GSK301329]
- %Inh [1]: 0%
- %Inh [2]: 4%
- %Inh [3]: 0%
- %Inh [4]: 0%
- %Inh [5]: 0%
- %Inh [6]: 5%
- %Inh [7]: 26%
- %Inh [8]: 11%
- %Inh [9]: 26%
- %Inh [10]: 0%

Compound: CC(C)c1nc(-c2cccc(NS(=O)(=O)c3ccccc3)c2)c(-c2ccnc(Nc3ccc4c(c3)CN(C)CC4)n2)s1 [GSK1649598]
- %Inh [1]: 2%
- %Inh [2]: 15%
- %Inh [3]: 42%
- %Inh [4]: 0%
- %Inh [5]: 35%
- %Inh [6]: 65%
- %Inh [7]: 10%
- %Inh [8]: 16%
- %Inh [9]: 47%
- %Inh [10]: 25%

Compound: NC(=O)Nc1sc(-c2ccc(F)cc2)cc1C(N)=O [GW789449]
- %Inh [1]: 78%
- %Inh [2]: 100%
- %Inh [3]: 0%
- %Inh [4]: 10%
- %Inh [5]: 37%
- %Inh [6]: 41%
- %Inh [7]: 15%
- %Inh [8]: 12%
- %Inh [9]: 26%
- %Inh [10]: 91.4%

Compound: COc1ccc(Nc2nccc(N3CCC(NC(=O)c4cccc(C#N)c4)C3)n2)cc1 (stereo not drawn) [GSK1379730]
- %Inh [1]: 0%
- %Inh [2]: 6%
- %Inh [3]: 0%
- %Inh [4]: 0%
- %Inh [5]: 0%
- %Inh [6]: 10%
- %Inh [7]: 0%
- %Inh [8]: 3%
- %Inh [9]: 14%
- %Inh [10]: 6%

Compound: c1ccc(Oc2ccc(Nc3ccnc4ccc(-c5ccccn5)cc34)cc2)cc1 [GW407034]
- %Inh [1]: 9%
- %Inh [2]: 14%
- %Inh [3]: 11%
- %Inh [4]: 0%
- %Inh [5]: 5%
- %Inh [6]: 22%
- %Inh [7]: 13%
- %Inh [8]: 25%
- %Inh [9]: 13%
- %Inh [10]: 22%

Compound: Nc1nccc(-c2ccc3c(N)n[nH]c3c2)n1 [GSK1034945]
- %Inh [1]: 76%
- %Inh [2]: 53%
- %Inh [3]: 18%
- %Inh [4]: 0%
- %Inh [5]: 0%
- %Inh [6]: 45%
- %Inh [7]: 33%
- %Inh [8]: 23%
- %Inh [9]: 14%
- %Inh [10]: 0%

Compound: CC(=O)c1c(-c2ccncc2)[nH]c(-c2ccncc2)c1C [GW493036]
- %Inh [1]: 35%
- %Inh [2]: 30%
- %Inh [3]: 2%
- %Inh [4]: 0%
- %Inh [5]: 0%
- %Inh [6]: 85%
- %Inh [7]: 0%
- %Inh [8]: 32%
- %Inh [9]: 13%
- %Inh [10]: 12%

Compound: CC(=O)Nc1ccc(-c2cc3ncnc(SCC(=O)O)c3s2)cc1
- %Inh [1]: 0%
- %Inh [2]: 0%
- %Inh [3]: 0%
- %Inh [4]: 10%
- %Inh [5]: 0%
- %Inh [6]: 78%
- %Inh [7]: 52%
- %Inh [8]: 0%
- %Inh [9]: 2%
- %Inh [10]: 0%

Compound: Cn1ccc2ncnc(Oc3ccc(NC(=O)Nc4cnn(C(C)(C)C)c4)c(Cl)c3)c21
- %Inh [1]: 29%
- %Inh [2]: 17%
- %Inh [3]: 10%
- %Inh [4]: 3%
- %Inh [5]: 11%
- %Inh [6]: 43%
- %Inh [7]: 0%
- %Inh [8]: 20%
- %Inh [9]: 2%
- %Inh [10]: 6%

Compound: Cc1cccc2c(-c3ccncc3)c(-c3ccc(F)cc3)nn12.Cl [GW461487]
- %Inh [1]: 0%
- %Inh [2]: 0%
- %Inh [3]: 21%
- %Inh [4]: 0%
- %Inh [5]: 0%
- %Inh [6]: 9%
- %Inh [7]: 0%
- %Inh [8]: 0%
- %Inh [9]: 5%
- %Inh [10]: 8%

Compound: O=C(Nc1ccc(Oc2ccc3nc(NC(=O)C4CC4)cn3n2)c(F)c1)c1cccn(-c2ccccc2)c1=O
- %Inh [1]: 0%
- %Inh [2]: 0%
- %Inh [3]: 0%
- %Inh [4]: 0%
- %Inh [5]: 0%
- %Inh [6]: 0%
- %Inh [7]: 0%
- %Inh [8]: 0%
- %Inh [9]: 1%
- %Inh [10]: 8%

Compound: O=C(Nc1cccc(Oc2ccc3nccn3n2)c1)Nc1cccc(C(F)(F)F)c1
- %Inh [1]: 34%
- %Inh [2]: 0%
- %Inh [3]: 0%
- %Inh [4]: 15%
- %Inh [5]: 0%
- %Inh [6]: 13%
- %Inh [7]: 23%
- %Inh [8]: 0%
- %Inh [9]: 0%
- %Inh [10]: 27%

Compound: CS(=O)c1ccc(-c2coc3ccc(-c4n[nH]c(=O)o4)cc23)cc1 (stereo not drawn)
- %Inh [1]: 8%
- %Inh [2]: 0%
- %Inh [3]: 0%
- %Inh [4]: 1%
- %Inh [5]: 17%
- %Inh [6]: 55%
- %Inh [7]: 0%
- %Inh [8]: 28%
- %Inh [9]: 0%
- %Inh [10]: 1%

Compound: Cc1ccc2c(-c3ccnc(Nc4ccc(C(F)(F)F)cc4)n3)cnn2n1 [GW819776]
- %Inh [1]: 38%
- %Inh [2]: 10%
- %Inh [3]: 0%
- %Inh [4]: 1%
- %Inh [5]: 14%
- %Inh [6]: 73%
- %Inh [7]: 4%
- %Inh [8]: 0%
- %Inh [9]: 10%
- %Inh [10]: 4%

Compound: CCOC(=O)N1CCC(n2cnc(-c3ccc(F)cc3)c2-c2ccnc(N)n2)CC1 [SB-219952]
- %Inh [1]: 0%
- %Inh [2]: 0%
- %Inh [3]: 0%
- %Inh [4]: 0%
- %Inh [5]: 0%
- %Inh [6]: 10%
- %Inh [7]: 19%
- %Inh [8]: 11%
- %Inh [9]: 0%
- %Inh [10]: 0%

Reference: paper PMC5540273 (PLoS ONE, 2017)
